An excerpt weighted towards active compounds, which were near 3.1% of everything screened.
Vif-A3F inh: qHTS for Inhibitors of Vif-A3F Interactions: qHTS | HeLa A3F-eYFP + Vif (tagged APOBEC3F with the HIV-1 protein that degrades it), YFP fluorescence increase | Potency, µM (series often up to 46.1 µM) | 0.2% of 390,000 active; also: nearly all actives have a fitted effect of over 65% in size
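Fluorescence increase (Ex 488/Em 500-530) after overnight compound treatment at 37 deg C flags inhibition of Vif-driven A3F-eYFP loss in stable HeLa A3F-eYFP/Vif cells seeded overnight beforehand.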
VDR inh: Inhibitors of the vitamin D receptor (VDR): qHTS; VDR-SRC2-3 peptide fluorescence polarization, 2 h; 0.93% of 400,000 active; Vitamin D3 receptor (Homo sapiens), P11473; Potency, µM, actives largely listed as inhibitors
Target sequence (P11473 whole entry, looked up): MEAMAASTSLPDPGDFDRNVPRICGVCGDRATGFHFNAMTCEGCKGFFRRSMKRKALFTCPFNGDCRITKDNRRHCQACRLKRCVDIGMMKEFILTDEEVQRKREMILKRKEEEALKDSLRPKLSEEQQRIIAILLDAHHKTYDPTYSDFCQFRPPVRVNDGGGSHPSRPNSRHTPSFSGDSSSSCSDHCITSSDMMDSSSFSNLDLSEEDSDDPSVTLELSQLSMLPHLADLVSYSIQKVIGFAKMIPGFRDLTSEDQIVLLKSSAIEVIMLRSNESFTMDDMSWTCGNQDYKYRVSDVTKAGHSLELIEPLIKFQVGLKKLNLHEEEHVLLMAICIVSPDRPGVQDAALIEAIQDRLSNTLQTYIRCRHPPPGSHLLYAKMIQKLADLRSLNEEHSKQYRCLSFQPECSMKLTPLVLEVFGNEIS
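VDR–SRC2-3 interaction, FP format. Cmpds 23 nl via pintool, brief spin, 2 h ambient incubation.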
Vif-APOBEC3G blk: qHTS for Inhibitors of Vif-A3G Interactions: qHTS; DNA dC->dU-editing enzyme APOBEC-3G (Homo sapiens), Q9HC16; HeLa A3G-eYFP + Vif (tagged APOBEC3G with the HIV-1 protein that degrades it), YFP fluorescence, overnight; Potency, µM (highest dose often 46.1 µM), usual class: inhibitors; 0.076% of 410,000 active; AID 602310, 2012; also: nearly all actives have a fitted effect of over 60% in size
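HeLa cells stably expressing Vif and C-terminally eYFP-tagged A3G, seeded overnight at 37 deg C, then exposed to compound by pintool overnight at 37 deg C. Rise in yellow fluorescence (Ex 488/Em 500-530, Acumen) marks blocked Vif-driven A3G degradation.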
TSHR antag: Antagonists of the Thyroid Stimulating Hormone Receptor: HTS campaign; TSHR-expressing cells, TSH-stimulated cAMP HTRF, 2 h; hits give low values; AID 504810, 2011; activity change, negative = inhibition, % at 11.5 µM; 0.2% of 330,000 active;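 active = activity change below a set negative limit, meaning inhibition stronger than a set level, cut at about -70% in these data; inconclusive = activity change between two set negative limits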
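Antagonism was scored as loss of TSH-driven cAMP in TSHR cells, stimulated with 4nM TSH (EC80) for 2 hours at 37 deg C and detected by homogeneous HTRF competition immunoassay.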
PLK1 PBD inh: qHTS for Inhibitors of PLK1-PDB (polo-like kinase 1 - polo-box domain): Primary Screen; Serine/threonine-protein kinase PLK1 (Homo sapiens), P53350; Plk1 PBD binding of FITC phosphopeptide, fluorescence polarization; Potency, µM, actives largely listed as inhibitors; 2.8% of 360,000 active; also: series mostly up to about 57 µM; nearly all actives have a fitted effect of over 65% in size
Each line names hits and unclear results; the compound was inactive in the other large screens. Unless noted, calls follow the shape of the dose curve; as a rule, active = well fitted curve in the direction sought with a large enough effect; inconclusive = small, poorly fitted or top-dose-only effect, or another doubt; inactive = no such curve, though single readings can be large; an effect the other way counts as inactive or inconclusive.

O=C(CSc1nncc(=O)[nH]1)NCc1ccccc1	PLK1 PBD inh 27µM
COc1cccc(-n2nnnc2S(C)(=O)=O)c1	VDR inh 44.7µM, PLK1 PBD inh 7.52µM
Cc1ccc(-c2nc3scc(CCNS(=O)(=O)c4c(C)noc4C)n3n2)cc1	none (no result: TSHR antag, PLK1 PBD inh)
CC1(C)CC(=O)C(N=Nc2ccc(-c3ccccc3)cc2)=C(O)C1	none
CCCCS(=O)(=O)c1oc(-c2cccs2)nc1S(=O)(=O)c1ccc(F)cc1	VDR inh 10µM (no result: TSHR antag, PLK1 PBD inh)
O=C(O)c1ccc(COc2c(F)c(F)cc(F)c2F)cc1	none
CCCCn1c(N)c(N(CCOC)C(=O)c2ccc(-c3ccc(Cl)cc3)o2)c(=O)[nH]c1=O	VDR inh inconclusive, PLK1 PBD inh inconclusive
O=C(Cn1c(-c2ccccc2)c[n+]2ccsc12)c1ccccc1	none
O=C(CCNC(=O)Cn1cnc2ccccc2c1=O)NCC1COc2ccccc2O1 (stereo not given)	PLK1 PBD inh 3µM
CN1CCN(C(c2ccc(C(F)(F)F)cc2)c2ccc3cccnc3c2O)CC1 (stereo not given)	VDR inh 31.6µM, PLK1 PBD inh 3.77µM
O=C(CCl)N1CCCC1c1ccc2c(c1)OCCO2 (stereo not given)	VDR inh inconclusive, PLK1 PBD inh 27µM
Cc1ccc(/C=C/C(=O)N2CCc3ccccc32)o1	VDR inh inconclusive, PLK1 PBD inh inconclusive
COCCOCCn1c(/C=C/c2ccccc2)nc2ccccc21	VDR inh inconclusive, PLK1 PBD inh 19µM
COc1ccc(Nc2cc(C)c3c(O)cccc3n2)cc1	VDR inh inconclusive, PLK1 PBD inh 26.7µM
COC(=O)CCC(=O)OC1(C)C(=O)C=C2C=C(C3CC3)N(CCCCO)C=C2C1=O (stereo not given)	none
CCOc1cccc(C2C=C(c3ccc4c(c3)OCO4)NC(c3ccccc3F)N2)c1O (stereo not given)	none (no result: Vif-A3F inh, TSHR antag, PLK1 PBD inh)
Cc1cccc(-c2[nH]c(C(C)(C)C)nc2-c2ccc3nccnc3c2)n1	none (no result: Vif-A3F inh, Vif-APOBEC3G blk, PLK1 PBD inh)
CCCOC1CCCN(C(=O)c2ccc(OC3CCN(C(=O)CCOC)CC3)cc2)C1 (stereo not given)	none
CCOC(=O)N1CCN(C(=O)CCc2ccccc2)CC1	TSHR antag -128
Cc1cccn2c(=O)c(/C=C(\C#N)c3nc4ccccc4n3C)c(Oc3ccc(Br)cc3)nc12	Vif-A3F inh inconclusive (no result: TSHR antag, PLK1 PBD inh)
Cc1cc(C)nc(Nc2n[nH]c(COc3ccc4ccccc4c3)n2)n1	none
Cc1csc2nc(COc3ccc(NC(=O)COc4ccc(F)cc4)cc3)cc(=O)n12	VDR inh inconclusive (no result: TSHR antag, PLK1 PBD inh)
COc1ccc(NC(=O)CCc2c(C)nc3nc(CNC(=O)OC(C)(C)C)nn3c2C)cc1OC	none (no result: TSHR antag, PLK1 PBD inh)
Nc1ccc(S(=O)(=O)NC2=NCCCCC2)cc1	none
COc1ccc(N2C(=NC(=O)C3CCCCC3)SC3CS(=O)(=O)CC32)cc1 (stereo not given)	none
CC(=O)O[C@@H]1[C@@H](O)CN[C@@H]1Cc1ccccc1	VDR inh inconclusive (no result: Vif-A3F inh, TSHR antag, PLK1 PBD inh)
Cc1ccc(C)n1-c1nc(=S)[nH][nH]1	VDR inh 31.6µM, PLK1 PBD inh 23.8µM
CCOC(=O)C1(CC2CCCCO2)CCN(C(=O)Nc2cccc(SC)c2)CC1 (stereo not given)	PLK1 PBD inh 21µM
Cc1ccc(Nc2cccccc2=O)cc1	PLK1 PBD inh 9.5µM
C[N+]1(CC(=O)c2ccc(Oc3ccc(C(=O)C[N+]4(C)CCOCC4)cc3)cc2)CCOCC1	none (no result: Vif-A3F inh, VDR inh, TSHR antag, PLK1 PBD inh)
COc1ccc(C2Nc3ccccc3C(=O)N2Cc2ccco2)cc1 (stereo not given)	none (no result: Vif-A3F inh, TSHR antag, PLK1 PBD inh)
O=c1cc(-c2cc(O)c(O)c([C@@H]3O[C@H](CO)[C@@H](O)[C@H](O)[C@H]3O)c2)oc2cc(O[C@@H]3O[C@H](CO)[C@@H](O)[C@H](O)[C@H]3O)cc(O)c12	none (no result: Vif-A3F inh, Vif-APOBEC3G blk, TSHR antag, PLK1 PBD inh)
CC(=O)OCON[N+]([O-])=NC1CCCCC1	none (no result: Vif-A3F inh, TSHR antag, PLK1 PBD inh)

Screening results deposited in PubChem BioAssay by National Center for Advancing Translational Sciences (NCATS).
